“And” between values parts separate entries of the source, which are not always exact repeats. Equal values may be shown once. Values without a mark were called inactive. The source made the active and inactive calls. The rule behind the calls is not given here.

The nature of the first assay: Cy5 fluorescence quenching or enhancement artefacts, artefact control for HCV NS3 helicase inhibitor project, biochemical, LOPAC1280 (AID 687037). The note with it: Cy5-DNA-NS3h complex fluorescence interference counterscreen.
For `CC12CC3CC(C)(C1)CC(N)(C3)C2`, the fluorescence ratio (interference) is 1.

Take `CC1=NS(=O)(=O)c2cc(Cl)ccc2N1`: the fluorescence ratio (interference) is 1.

`NCCc1ccc(O)c(O)c1`: the fluorescence ratio (interference) was 1.

For the molecule `CN=C(NC#N)NCCSCc1nc[nH]c1C`, the fluorescence ratio (interference) is 1.

In the case of `CC1COc2c(N3CCN(C)CC3)c(F)cc3c(=O)c(C(=O)O)cn1c23` (stereo not given), the fluorescence ratio (interference) was 0.9.

Consider `O=C(C1CCCCC1)N1CC(=O)N2CCc3ccccc3C2C1` (stereo not given), for which the fluorescence ratio (interference) is 1.

Take `CC1=C(/C=C/C(C)=C/C=C/C(C)=C/C(=O)O)C(C)(C)CCC1`: the fluorescence ratio (interference) is 0.9.

Consider `CCCCNc1cc(C(=O)O)cc(S(N)(=O)=O)c1Oc1ccccc1`, for which the fluorescence ratio (interference) is 0.9.

Consider `O=c1[nH]cnc2[nH]ncc12`, for which the fluorescence ratio (interference) was 0.9.

Turning to `O=C1c2c(O)ccc(O)c2C(=O)c2c(NCCNCCO)ccc(NCCNCCO)c21`, the fluorescence ratio (interference) was 0.5 (active).

With `CC(C)C(=O)Nc1ccc([N+](=O)[O-])c(C(F)(F)F)c1`, the fluorescence ratio (interference) is 1.

With `CC(COc1ccccc1)N(CCCl)Cc1ccccc1` (stereo not given), the fluorescence ratio (interference) was 1.

As for `NS(=O)(=O)c1cc2c(cc1Cl)NCNS2(=O)=O`, the fluorescence ratio (interference) was 1.

As to `CCOC(=O)C1=C(C)NC(C)=C(C(=O)OC)C1c1cccc([N+](=O)[O-])c1` (stereo not given), the fluorescence ratio (interference) was 0.9.

With `COc1ccccc1OCCNCC(O)COc1cccc2[nH]c3ccccc3c12` (stereo not given), the fluorescence ratio (interference) is 1.

With `NNCCc1ccccc1`, the fluorescence ratio (interference) was 0.9.

Turning to `CC(C)Cc1ccc(C(C)C(=O)O)cc1` (stereo not given), the fluorescence ratio (interference) was 1.

With `N[C@@H]1CONC1=O`, the fluorescence ratio (interference) was 0.9.

Take `CCN(Cc1ccncc1)C(=O)C(CO)c1ccccc1` (stereo not given): the fluorescence ratio (interference) was 0.9.

`CC(C[N+](C)(C)C)OC(N)=O` (stereo not given): the fluorescence ratio (interference) was 1.

As to `COc1ccc(Cl)cc1C(=O)NCCc1ccc(S(=O)(=O)NC(=O)NC2CCCCC2)cc1`, the fluorescence ratio (interference) is 1.

Consider `COCCOC(=O)C1=C(C)NC(C)=C(C(=O)OC(C)C)C1c1cccc([N+](=O)[O-])c1` (stereo not given), for which the fluorescence ratio (interference) is 0.9.

The nature of the next assay: Cy5 fluorescence interference with SSB-bound oligo, artefact control for HCV NS3 helicase inhibitor project, biochemical, NIH Clinical Collection, E. coli SSB (AID 743268).
Settings: not given
Regarding `CC12CC3CC(C)(C1)CC(N)(C3)C2`, the fluorescence ratio was 1.02.

For the molecule `CC(=O)OCC(CCn1cnc2cnc(N)nc21)COC(C)=O`, the fluorescence ratio was 1.06.

As to `S=c1nc[nH]c2nc[nH]c12`, the fluorescence ratio is 1.03.

Regarding `Oc1c(Cl)cc(Cl)c2cccnc12`, the fluorescence ratio was 1.02.

Consider `CC1=NS(=O)(=O)c2cc(Cl)ccc2N1`, for which the fluorescence ratio was 1.

Take `OC(Cn1cncn1)(Cn1cncn1)c1ccc(F)cc1F`: the fluorescence ratio is 1.05.

As for `NCCc1ccc(O)c(O)c1`, the fluorescence ratio was 0.93.

For the molecule `CN=C(NC#N)NCCSCc1nc[nH]c1C`, the fluorescence ratio is 0.98.

Take `COc1c(N2CCNC(C)C2)c(F)cc2c(=O)c(C(=O)O)cn(C3CC3)c12` (stereo not given): the fluorescence ratio is 1.05.

As to `CC1COc2c(N3CCN(C)CC3)c(F)cc3c(=O)c(C(=O)O)cn1c23` (stereo not given), the fluorescence ratio is 0.99.

With `O=C(C1CCCCC1)N1CC(=O)N2CCc3ccccc3C2C1` (stereo not given), the fluorescence ratio is 0.91.

Turning to `CCc1cc(C(N)=S)ccn1`, the fluorescence ratio is 1.03.

In the case of `CC1=C(/C=C/C(C)=C/C=C/C(C)=C/C(=O)O)C(C)(C)CCC1`, the fluorescence ratio was 1.02.

`CCCCNc1cc(C(=O)O)cc(S(N)(=O)=O)c1Oc1ccccc1`: the fluorescence ratio was 1.02.

`O=c1[nH]cnc2[nH]ncc12`: the fluorescence ratio is 1.02.

For `O=C1c2c(O)ccc(O)c2C(=O)c2c(NCCNCCO)ccc(NCCNCCO)c21`, the fluorescence ratio is 0.74 (active).

In the case of `O=C(O)c1cc(=O)c2c(OCC(O)COc3cccc4oc(C(=O)O)cc(=O)c34)cccc2o1`, the fluorescence ratio is 1.02.

Turning to `CC(C)C(=O)Nc1ccc([N+](=O)[O-])c(C(F)(F)F)c1`, the fluorescence ratio is 0.94.

In the case of `CC(COc1ccccc1)N(CCCl)Cc1ccccc1` (stereo not given), the fluorescence ratio was 1.06.

For `CCCc1nc2c(C)cc(-c3nc4ccccc4n3C)cc2n1Cc1ccc(-c2ccccc2C(=O)O)cc1`, the fluorescence ratio is 1.02.

Turning to `CC(=O)CC(c1ccccc1)c1c(O)c2ccccc2oc1=O` (stereo not given), the fluorescence ratio is 1.

`NS(=O)(=O)c1cc2c(cc1Cl)NCNS2(=O)=O`: the fluorescence ratio was 0.125 (active).

Regarding `CS(=O)(=O)OCCCCOS(C)(=O)=O`, the fluorescence ratio is 1.02.

In the case of `CCOC(=O)C1=C(C)NC(C)=C(C(=O)OC)C1c1cccc([N+](=O)[O-])c1` (stereo not given), the fluorescence ratio is 1.

Take `COc1ccccc1OCCNCC(O)COc1cccc2[nH]c3ccccc3c12` (stereo not given): the fluorescence ratio is 0.92.

Regarding `O=C(O)CCCc1ccccc1`, the fluorescence ratio is 0.99.

With `NNCCc1ccccc1`, the fluorescence ratio is 0.99 and 1.14.

As to `CC1Cc2ccccc2N1NC(=O)c1ccc(Cl)c(S(N)(=O)=O)c1` (stereo not given), the fluorescence ratio was 0.31 (active).

Take `N[C@@H]1CONC1=O`: the fluorescence ratio is 0.99 and 1.05.

Turning to `CCN(Cc1ccncc1)C(=O)C(CO)c1ccccc1` (stereo not given), the fluorescence ratio is 1.06.

For the molecule `CCCc1cc(=O)[nH]c(=S)[nH]1`, the fluorescence ratio was 1.04.

Turning to `O=C(O)c1cccnc1`, the fluorescence ratio is 1.05.

On to `CC(C[N+](C)(C)C)OC(N)=O` (stereo not given), for which the fluorescence ratio was 1.06.

As for `COc1ccc(Cl)cc1C(=O)NCCc1ccc(S(=O)(=O)NC(=O)NC2CCCCC2)cc1`, the fluorescence ratio was 0.97.

As for `N[C@@H](Cc1cc(I)c(Oc2cc(I)c(O)c(I)c2)c(I)c1)C(=O)O`, the fluorescence ratio was 0.87.

As for `CC1(C)O[C@@H]2[C@@H](CO[C@@]3(COS(N)(=O)=O)OC(C)(C)O[C@@H]23)O1`, the fluorescence ratio is 1.04.

On to `COCCOC(=O)C1=C(C)NC(C)=C(C(=O)OC(C)C)C1c1cccc([N+](=O)[O-])c1` (stereo not given), for which the fluorescence ratio was 0.87.

For `NNC(=O)c1ccncc1`, the fluorescence ratio is 1.01.

Source of the values: PubChem BioAssay.
